Compound activity as filed in PubChem BioAssay.
Tau ThT inhib – inhibitors of human tau fibril formation, thioflavin T binding | recombinant tau K18 P301L, heparin-induced fibrillization, ThT fluorescence | Potency, µM (highest dose often 57.4 µM), usual class: inhibitors | 270,000 compounds, 2.1% hits | AID 1460; further: nearly all actives have a fitted effect of over 55% in size
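Tau K18 P301L fragment (15 uM unlabeled plus 0.24 uM Alexa 594-labeled) in 100 mM sodium acetate pH 7 with compound, fibrillization induced by 20 uM heparin for 6 hr at 37 C. Thioflavin T (30 uM) added, fluorescence read after 1 hr (ex 450, em 510 nm).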
Tau fluor cs – counter-screen for tau fibril formation inhibitors; AID 1463; Potency, µM (titrated, usually from 57.7 µM); tau K18 P301L Alexa594 fluorescence, heparin fibrillization; 280,000 compounds, 0.93% hits; further: nearly all actives have a fitted effect of over 55% in size
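Human tau K18 P301L (15 uM unlabeled, 0.24 uM Alexa 594-labeled) in 100 mM sodium acetate pH 7 with 20 uM heparin, 6 hr at 37 C. ThT 30 uM added, 1 hr ambient; Alexa 594 FP and total fluorescence read at 555/632 nm.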
TexasRed fluor – counter-screen for TRb-SRC2 inhibitors: fluorescence interference; TRb/SRC2 Texas Red total fluorescence interference; Potency, µM (top dose mostly 106 µM); 280,000 compounds, 0.29% hits; AID 1479; active means well fitted curve in either direction with a large enough effect; inconclusive means small, poorly fitted or top-dose-only effect
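Human TRβ ligand-binding domain (0.6 uM) and Texas Red SRC2 peptide (20 nM) in Tris buffer with 1 uM T3 and 5% DMSO were incubated with pinned compound for 5 hr at ambient temperature. Total fluorescence was computed as S + 2P (555/632 nm).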
TRb SRC2 PPI – inhibitors of human thyroid hormone receptor beta-SRC2 interaction; TRbeta-SRC2 peptide binding, fluorescence polarization; receptor liganded with 1 µM T3; Potency, µM (highest dose often 106 µM), usual class: inhibitors; 280,000 compounds, 0.065% hits; AID 1469; further: nearly all actives have a fitted effect of over 50% in size
Target sequence (P10828 whole entry, looked up): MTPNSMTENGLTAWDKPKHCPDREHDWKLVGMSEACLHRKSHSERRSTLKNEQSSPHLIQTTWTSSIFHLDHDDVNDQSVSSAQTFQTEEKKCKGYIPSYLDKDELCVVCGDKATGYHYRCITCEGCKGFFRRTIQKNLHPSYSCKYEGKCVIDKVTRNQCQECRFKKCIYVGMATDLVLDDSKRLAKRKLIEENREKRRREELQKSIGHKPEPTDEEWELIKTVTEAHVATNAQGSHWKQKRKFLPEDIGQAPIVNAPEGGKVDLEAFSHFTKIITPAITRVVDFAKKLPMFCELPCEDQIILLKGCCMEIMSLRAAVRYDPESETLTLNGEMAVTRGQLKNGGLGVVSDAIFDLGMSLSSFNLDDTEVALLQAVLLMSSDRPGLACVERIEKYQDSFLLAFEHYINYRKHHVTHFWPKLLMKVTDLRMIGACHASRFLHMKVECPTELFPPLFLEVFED
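Read-out is fluorescence polarization (555 nm excitation, 632 nm emission) of a Texas Red SRC2 coactivator peptide; loss of signal reflects blocked binding to human TRb ligand-binding domain in the presence of 1 uM T3.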
Tau fibril FP – tau fibrillization inhibition (FP); AID 1468; P10636; K18 P301L tau heparin fibrillization, Alexa594 FP, 6 h; 280,000 compounds, 0.39% hits; Potency, µM (titrated, usually from 57.7 µM), hits mostly inhibitors; further: nearly all actives have a fitted effect of over 55% in size
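Compound effects on tau fibrillization are measured by Alexa 594 fluorescence polarization (ex 555, em 632 nm). K18 P301L tau is used at 15 uM with 0.24 uM labeled tracer, and 20 uM heparin induces aggregation over 6 hr at 37 C.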
GoLoco inh red – inhibitors of human Gai1-RGS12 GoLoco interaction (red fluorophore) | P63096 | Gai1:RGS12 GoLoco peptide FP, rhodamine, 10 min | Potency, µM (top dose mostly 61.6 µM), actives largely listed as inhibitors | 230,000 compounds, 0.44% hits; active means well fitted inhibition curve with a large enough effect, not every such curve was filed as active; inactive means no such curve, though single readings can be large or run the other way; further: nearly all actives have a fitted effect of over 30% in size
Target sequence (P63096 whole entry, looked up): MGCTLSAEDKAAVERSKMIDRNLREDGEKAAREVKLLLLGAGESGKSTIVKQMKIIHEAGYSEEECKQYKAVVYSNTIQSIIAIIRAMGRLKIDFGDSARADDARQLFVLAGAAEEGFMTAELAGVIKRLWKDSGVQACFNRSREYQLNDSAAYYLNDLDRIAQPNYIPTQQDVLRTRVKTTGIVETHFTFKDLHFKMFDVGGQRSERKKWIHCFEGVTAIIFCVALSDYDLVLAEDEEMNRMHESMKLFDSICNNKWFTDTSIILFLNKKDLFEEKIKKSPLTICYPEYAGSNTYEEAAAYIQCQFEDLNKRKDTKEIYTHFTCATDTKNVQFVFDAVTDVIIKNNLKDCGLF
Large screens that a line does not name were inactive; [ ] = dose if it differs, or a comment. The list is not random: actives were taken first. Their share in the collection is about 3.2%. Unless noted, the call rests on the fitted dose curve; in most records, active means well fitted curve in the direction sought with a large enough effect; inconclusive means small, poorly fitted or top-dose-only effect, or another doubt; inactive means no such curve, though single readings can be large; an effect the other way counts as inactive or inconclusive.

O=c1ccc2cc3c([nH]c4ccc(Br)cc43)oc-2c1O	Tau ThT inhib 14µM, Tau fluor cs inconclusive, Tau fibril FP inconclusive
CC(=O)CSCc1ccccn1	none (no result: Tau ThT inhib, Tau fluor cs, TexasRed fluor, TRb SRC2 PPI, Tau fibril FP)
O=C(N/N=C/c1cc(Cl)cc([N+](=O)[O-])c1O)c1ccccc1NS(=O)(=O)c1cccs1	Tau ThT inhib 11.2µM
O=C(NC1CCCC1)c1c[nH]c2ccc(S(=O)(=O)Nc3cccc(C(F)(F)F)c3)cc2c1=O	Tau fluor cs inconclusive, Tau fibril FP 10µM (no result: GoLoco inh red)
CC1CC=C2C(C#N)=C(N)C(C#N)(C#N)C(c3cccs3)C2C1 (stereo unspecified)	Tau ThT inhib inconclusive, Tau fibril FP inconclusive
CCOC(=O)/C(C#N)=C1/C=CN(Cc2ccccc2)C=N1	none
Cn1c(=O)[nH]c(=O)n(C2CCC(O)CC2)c1=O (stereo unspecified)	none (no result: Tau ThT inhib, Tau fluor cs, Tau fibril FP, GoLoco inh red)
CC(=O)c1ccc(Nc2ccc3cc(S(=O)(=O)N4CCCC4)ccc3n2)cc1	Tau fluor cs 11µM[quencher], Tau fibril FP 22µM (no result: GoLoco inh red)
Cc1ccc(/C(C#N)=C\c2ccc(N3CCOCC3)o2)cc1	Tau ThT inhib 10µM, Tau fluor cs inconclusive, Tau fibril FP inconclusive
COC(=O)C1=C(C)N=C2SC(C#N)=C(N)N2C1c1ccc(OCc2ccccc2)cc1 (stereo unspecified)	Tau ThT inhib inconclusive, Tau fluor cs 7.9µM[quencher], Tau fibril FP inconclusive
COc1cc(C)c(/C=C/C(C)=C/C=C/C(C)=C/C(=O)O)c(C)c1C	Tau ThT inhib 25µM, Tau fluor cs inconclusive
COc1ccc(-c2nn(-c3ccccc3)cc2C(=O)Nc2nccs2)cc1	Tau fluor cs inconclusive, Tau fibril FP 28µM
O=C1C(=O)c2ccccc2C(O)=C1C(CCc1ccccc1)C1=C(O)c2ccccc2C(=O)C1=O	none (no result: Tau ThT inhib, Tau fluor cs, TexasRed fluor, TRb SRC2 PPI, Tau fibril FP)
OC(CNc1ccccc1)COc1ccc(OCC(O)CNc2ccccc2)cc1 (stereo unspecified)	Tau ThT inhib 2.82µM, Tau fluor cs 10µM[quencher]
Cc1cc2c(cc1C)NC(CC(=O)Nc1cccc(Cl)c1)C(=O)N2 (stereo unspecified)	Tau ThT inhib inconclusive, Tau fluor cs 25µM[quencher], TexasRed fluor inconclusive (no result: GoLoco inh red)
COC(=O)c1sccc1S(=O)(=O)N(CC(=O)NCc1ccc(F)cc1)c1ccccc1	none (no result: GoLoco inh red)
CCOc1ccc(CCNC(=O)c2cc3c(=O)n(C)c4ccccc4c3n2C)cc1OCC	TexasRed fluor inconclusive (no result: GoLoco inh red)
O=C1C(=C2CCCCC2)SC(=S)N1Cc1ccco1	Tau ThT inhib 25µM, Tau fibril FP inconclusive
CCC(C)(C)C1CCC(=NNc2nc3ccccc3[nH]2)CC1 (stereo unspecified)	Tau ThT inhib 16µM, Tau fluor cs inconclusive, Tau fibril FP inconclusive
O=C1CC(c2ccco2)CC(O)=C1C=Nc1cc(Cl)ccc1Cl (stereo unspecified)	Tau ThT inhib 22µM, Tau fibril FP inconclusive
Cc1cc(C(=O)COC(=O)c2ccc(N)c([N+](=O)[O-])c2)c(C)n1-c1ccc2c(c1)OCO2	Tau ThT inhib inconclusive, Tau fluor cs inconclusive
Cc1ccc(C(=O)/C=C/c2cn(CC(O)CN3CCOCC3)c3ccccc23)cc1 (stereo unspecified)	Tau ThT inhib inconclusive
CN(C)c1cccc(C(=O)Nc2cccc(F)c2)c1	Tau ThT inhib inconclusive
O=C(Nc1cccc(Cl)c1)c1cc(-c2ccc3c(c2)OCCO3)on1	Tau ThT inhib inconclusive, TexasRed fluor 10µM[quencher], Tau fibril FP inconclusive (no result: GoLoco inh red)
COc1ccc(-c2cc(C3C4C=CCC(C)C4C(=O)N3Cc3ccccc3)ccc2F)cc1OC (stereo unspecified)	none (no result: Tau ThT inhib, Tau fluor cs, Tau fibril FP, GoLoco inh red)
Cc1ccc(CN(Cc2ccco2)C(=O)COc2cccc(C)c2C)o1	none (no result: GoLoco inh red)
C=C(C)COc1ccc(-c2n[nH]c(C)c2-c2ccc(OC)cc2)c(O)c1	Tau fluor cs 25.1µM[quencher], Tau fibril FP inconclusive
N#C/C(=C\c1ccc(O)c(O)c1)C(=O)c1ccc(O)c(O)c1	Tau ThT inhib inconclusive
CC1=CC(=O)CC(C)(C)[C@]1(O)/C=C\C(C)=C\C(=O)O	none (no result: Tau ThT inhib, Tau fluor cs, TexasRed fluor, TRb SRC2 PPI, Tau fibril FP)
C/C(=N\Nc1cccc2cccnc12)c1ccc(N)cc1	Tau ThT inhib 25µM, Tau fluor cs inconclusive, Tau fibril FP inconclusive
O=C(CC1NC(=O)NC1=O)Nc1ccc(Cl)cc1 (stereo unspecified)	none
Cc1ccccc1NS(=O)(=O)c1ccc2[nH]cc(C(=O)NCCc3ccccc3)c(=O)c2c1	Tau fluor cs inconclusive, Tau fibril FP 11µM (no result: GoLoco inh red)
Cc1cc(=O)[nH]c2cc3oc4ccccc4c3cc12	none (no result: Tau ThT inhib, Tau fluor cs, TexasRed fluor, TRb SRC2 PPI, Tau fibril FP)
CN(C)c1nc(C=C(C#N)C#N)c(Cl)n1-c1ccc(F)cc1	Tau ThT inhib 14µM, Tau fibril FP inconclusive
S=C(NNc1cccc(Cl)c1)NC1CCCCC1	Tau ThT inhib 25µM, Tau fibril FP inconclusive
CCCN(CCC)C(=O)SCC	none (no result: Tau ThT inhib, Tau fluor cs, Tau fibril FP)
O=C1C=CC2(OCCCO2)C(Br)=C1	none (no result: GoLoco inh red)
CCCNC(=O)c1c[nH]c2ccc(S(=O)(=O)N(C)c3ccc(OCC)cc3)cc2c1=O	Tau fluor cs inconclusive, Tau fibril FP 14µM
CC(=O)N(Cc1ccc(F)cc1)C1=C(NCc2ccccc2)C(=O)c2ccccc2C1=O	Tau ThT inhib 28µM, Tau fluor cs inconclusive
Cc1[nH][nH]c(=O)c1C(c1c(C)[nH][nH]c1=O)c1cn(Cc2cccc3ccccc23)c2ccccc12	Tau ThT inhib 10µM, Tau fluor cs inconclusive, TRb SRC2 PPI inconclusive, Tau fibril FP inconclusive
CN(C)C(=O)c1ccc(-c2ccc3ncnc(NC4CCNCC4)c3c2)cc1	none
CS[C@@H]1SC[C@H]2C(=O)N(C)C(C(C)C)C(=O)OC[C@@H](NC(=O)c3cnc4ccccc4n3)C(=O)N[C@@H](C)C(=O)N(C)[C@H]1C(=O)N(C)C(C(C)C)C(=O)OC[C@@H](NC(=O)c1cnc3ccccc3n1)C(=O)N[C@@H](C)C(=O)N2C (stereo partly specified)	none (no result: Tau ThT inhib, Tau fluor cs, Tau fibril FP, GoLoco inh red)
O=C1CCCC2=C1Sc1ccc(Cl)cc1N2	Tau ThT inhib 6.3µM
CCN1CCN(C(=O)c2nn(-c3ccccc3)c(=O)c3ccccc23)CC1	none
O=C(N/N=C/c1ccccc1Cl)c1nc2ccc([N+](=O)[O-])cc2c(=O)[nH]1	Tau ThT inhib 10µM, Tau fluor cs inconclusive
CC(=O)OC[C@H]1O[C@@H](O/N=C(\C)CCN2CCCc3nc(C)c(C)cc32)[C@H](OC(C)=O)[C@@H](OC(C)=O)[C@H]1OC(C)=O	none (no result: GoLoco inh red)
O=C1/C(=C/c2ccccn2)COc2ccccc21	Tau ThT inhib inconclusive
COC/C=C/C1=CC2=CC(=O)C(C)(OC(=O)c3cnc4ccccc4n3)C(=O)C2=CN1CC1CC1 (stereo unspecified)	Tau ThT inhib inconclusive
C/C(=N/NS(=O)(=O)c1ccc(C)cc1)P(=O)(O)O	none (no result: Tau ThT inhib, Tau fluor cs, TexasRed fluor, TRb SRC2 PPI, Tau fibril FP)
CC1=NN(c2ccccc2)C(=O)/C1=C\C=C1\N(C)c2ccccc2C1(C)C	Tau ThT inhib 1.6µM, Tau fluor cs inconclusive
C/C(=N\Nc1cccc2cccnc12)c1ccccn1	Tau ThT inhib inconclusive
CCN1CCN(Cc2nc3cc(NC(=O)c4cccc([N+](=O)[O-])c4)ccc3n2CC)CC1	TexasRed fluor 2.8µM[quencher] (no result: GoLoco inh red)
